IL1B secr inh: inflammasome signaling inhibition, IL-1 beta readout; THP-1 LPS/ATP IL-1B secretion, AlphaLISA, 16 h; active compounds read low; activity change, % at 57.5 µM; 4.7% of 360,000 active; in the data active means activity change below about -50%; inconclusive means mostly about -30% to -49%; further: on the % scale 0 is the no-effect control and ±100 the full control effect
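Secreted IL-1B measured by AlphaLISA bead assay after 16 h compound exposure of THP-1 cells; compounds (final up to 57.5 uM) added 1 h before LPS (250 ng/mL) and ATP (1.25 mM) stimulation; lower signal means less secretion.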
TDP1 cell CPT: DT40-hTDP1 cell growth loss with CPT; Potency, µM (highest dose often 46.2 µM), for inactives: top-dose activity change, negative = growth inhibition, hits mostly inhibitors; chicken DT40 Tdp1-/-;hTDP1 cells + 20 nM CPT, ATP luminescence, 48 h; 12% of 420,000 active; further: potency means the concentration at half of the fitted maximal effect; on the % scale 0 is the no-effect control and ±100 the full control effect; nearly all actives have a fitted effect of over 55% in size
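Cell growth measured by CellTiter-Glo luminescence after a minimum 48 h, 37 C compound exposure with 20 nM CPT in Tdp1-knockout DT40 cells stably expressing hTDP1, seeded 400/well; qHTS titration format.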
MCF10A rereplic: DNA re-replication induction in MCF 10a cells; MCF 10A DNA re-replication, Hoechst nuclear intensity, 48 h; Potency, µM (top dose mostly 46.1 µM), inactives show top-dose activity, positive = re-replication, most hits filed as activators; 2.9% of 350,000 active; further: potency means the concentration at half of the fitted maximal effect; % of control where 0% means no effect; nearly all actives have a fitted effect of over 50% in size
Chronic BCR inh: inhibitors of chronic active B-cell receptor signaling. Potency, µM (titrated, usually from 46.1 µM), inactives show top-dose activity change, negative = inhibition, most hits filed as inhibitors. ABC-DLBCL IkBa-CBG/CBR reporter, luminescence ratio, 4 h. 0.05% of 340,000 active; active means well fitted inhibition curve with a large enough effect in the signal ratio, with a control signal flat, not every such curve was filed as active; inconclusive means small, poorly fitted or top-dose-only effect, or effect the other way, or a change in a side signal; the % refers to the signal ratio;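 further: potency means the concentration at half of the fitted maximal effect; plate controls were basal doxycycline-induced cells for no effect and cells given 10 µM MG132 for full effect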
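TMD8 human ABC-DLBCL cells with doxycycline-inducible IκBα–green luciferase fusion and unfused red luciferase, in 0.5% FBS medium; compounds up to 46 uM, 4 h at 37C. Green/red luminescence ratio, filter-overlap corrected, fitted to concentration-response curves.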
DT40 TDP1 no CPT: qHTS for Inhibitors of human tyrosyl-DNA phosphodiesterase 1 (TDP1): qHTS in cells in absence of CPT | DT40 Tdp1-/- hTDP1 cells, no CPT, ATP luminescence, 48 h | Potency, µM (highest dose often 46.2 µM), for inactives: top-dose activity change, negative = growth inhibition, hits mostly inhibitors | 15% of 420,000 active | AID 686978, 2013; further: potency means the concentration at half of the fitted maximal effect; on the % scale 0 is the no-effect control and ±100 the full control effect; nearly all actives have a fitted effect of over 55% in size
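Cells were dispensed at 400 per well, compounds added by pin tool, plates incubated ≥48 hr at 37 °C, then CellTiter-Glo added for 30 min at room temperature before luminescence reading. Line: DT40 Tdp1-/- complemented with hTDP1; camptothecin omitted.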
SW480 rereplic: inducers of DNA re-replication in SW480 colon cancer cells | SW480 DNA re-replication, Hoechst DNA content imaging, 48 h | Potency, µM (titrated, usually from 46.1 µM), for the others: top-dose re-replication activation, usual class: activators | 1.8% of 340,000 active | AID 624297; further: potency means the concentration at half of the fitted maximal effect; % of control where 0% means no effect; nearly all actives have a fitted effect of over 55% in size
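250 cells/well; 23 nL cpd via pin tool; 48 hr, 37 C, 5% CO2; Hoechst 40 min; imager read of total nuclear intensity, ex 405/em 500-530 nm.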
* marks the source's active call; other numbers are inactive results; ? = inconclusive; . = not tested or not shown. Shown are actives, neighbours in structure and some others; about 19% of the full set was active somewhere. Unless noted, the call rests on the fitted dose curve; in most records, active means well fitted curve in the direction sought with a large enough effect; inconclusive means small, poorly fitted or top-dose-only effect, or another doubt; inactive means no such curve, though single readings can be large; an effect the other way counts as inactive or inconclusive.

SMILES | IL1B secr inh | TDP1 cell CPT | MCF10A rereplic | Chronic BCR inh | DT40 TDP1 no CPT | SW480 rereplic
COc1ccccc1N(Cc1cc(=O)[nH]c2ccccc12)C(C)=O | 26.9 | 6.2% | -7.9% | -6.5% | 10.7% | -13.4%
CCn1c2ccccc2c2nc3cc(S(=O)(=O)N4CCOCC4)ccc3nc21 | ? | 14.6µM* | 23.5% | 6.3% | 13µM* | 2.6%
COc1ccccc1C(=O)c1c(N)c(-c2nc(-c3ccccc3)cs2)c2ccccn12 | . | 18.4µM* | . | . | 20.6µM* | .
O=C1/C(=C/c2ccncc2)SC(=S)N1Cc1ccccc1 | -81.7* | ? | ? | ? | 16.4µM* | ?
O=C(COc1ccccc1)NC(=S)N1CCc2ccccc21 | 14.7 | ? | -0.6% | -5.0% | 16.4µM* | ?
O=C(c1ccc(COc2ccc(Cl)cc2)o1)N1CCN(Cc2ccc3c(c2)OCO3)CC1 | -75.9* | ? | ? | -18.3% | 11.2µM* | 15.3%
O=C(Nc1ccc(Cl)cc1)Nc1ccc(N2CCCC2)c(S(=O)(=O)Nc2ccccc2Cl)c1 | -52.2* | 5.17µM* | ? | -0.4% | 5.17µM* | ?
c1ccc(-c2cc3c(N4CCCCC4)ncnc3s2)cc1 | -15.0 | -39.0% | 22.1% | 0.1% | ? | -13.7%
Cc1c(Cl)cccc1NC(=O)Nc1ccc2snnc2c1 | . | 14.6µM* | . | . | 18.4µM* | .
CN(C)c1ccc(/C=C/c2ccnc3ccccc23)cc1[N+](=O)[O-] | . | -2.5% | . | . | -11.1% | .
OC(CCCC(O)c1ccccc1)c1ccccc1 (configuration not stated) | -12.2 | 0.4% | -0.7% | . | -10.3% | -0.8%
Cc1nn(-c2ccccc2)c2nc(C3CC3)cc(C(=O)Nc3ccc(F)cc3)c12 | . | 16.4µM* | . | . | 20.6µM* | .
OCC1(CCCc2ccccc2)CCN(C2CCC2)CC1 | -54.4* | -25.2% | ? | -0.9% | 11.4% | ?
CCc1cccc(C)c1NC(=S)NCc1ccc2[nH]c(C)cc2c1 | -29.5 | 23.1µM* | -1.2% | 5.2% | 18.4µM* | 13µM*
COc1ccc(NC(=O)CN(Cc2ccco2)Cc2ccco2)cc1S(=O)(=O)N1CCCCC1 | -18.7 | 23.1µM* | 16.0% | ? | ? | -20.7%
Cc1cccc(-c2sc(Nc3ccccc3)n[n+]2-c2ccccc2)c1 | -14.9 | ? | -6.7% | ? | ? | -18.5%
CC1CCC(NC(=O)COC(=O)CCC(=O)c2ccc(Cl)s2)CC1 (configuration not stated) | -3.4 | -4.6% | -1.0% | -4.3% | -9.6% | -6.0%
COc1ccc(S(=O)(=O)NCC(c2ccco2)N2CCN(c3ccccc3F)CC2)cc1C (configuration not stated) | . | 20.6µM* | . | 0.0% | 18.4µM* | .
Cc1cccc(NS(=O)(=O)c2ccc3c(c2)n(C)c(=O)n3C)c1C | . | 23.1µM* | . | 8.7% | ? | .
COc1ccccc1NS(=O)(=O)c1c(C)[nH]c(C)c1C(=O)N1CCCC1 | 2.6 | 4.8% | -0.9% | 1.8% | 16.4% | -5.1%
CCOc1ccc(N/C(=N/c2nc(C)cc(C)n2)NC(C)=O)cc1 | -4.7 | -14.9% | -9.6% | -3.0% | ? | -90.8%
COc1cc(SC)ccc1C(=O)Nc1ccc(C)cc1 | -56.7* | -17.6% | 1.6% | ? | ? | 6.3%
COc1cc(C(=O)OC2CC[C@]3(C)C4CCC5[C@]6(O)CC(O)[C@]7(O)C(CN8CC(C)CCC8[C@]7(C)O)[C@]6(O)C[C@@]53O[C@]24O)cc(OC)c1OC (some centres not stated) | . | -0.1% | . | . | -1.5% | .
COc1cc(CNC(=O)c2ccc3c(c2)c(C)c(C)n3Cc2cccc(C)c2)cc(OC)c1OC | . | 18.4µM* | . | . | 8.2µM* | .
Fc1ccc(CNc2nc(-c3ccccc3)nc3ccccc23)cc1 | -62.1* | ? | ? | 16.2% | ? | -44.3%
SMILES | IL1B secr inh | TDP1 cell CPT | MCF10A rereplic | Chronic BCR inh | DT40 TDP1 no CPT | SW480 rereplic
O=C(NCCN1CCOCC1)C(=O)NCc1ccc2c(c1)OCO2 | 13.1 | 0.8% | 2.3% | -0.2% | 1.2% | -22.7%
CCc1ccc(C(=O)c2cn(Cc3ccccc3)c3cc(OC)c(OC)cc3c2=O)cc1 | . | 16.4µM* | . | . | 16.4µM* | .
Cc1ccc(-n2nc(C(=O)Nc3ccc(Cl)cn3)c3c4ccccc4n(C)c3c2=O)cc1 | . | -0.7% | . | . | -18.8% | .
O=S(=O)(CC(CN1CCCCC1)N1CCCCC1)c1ccccc1 (configuration not stated) | -96.7* | 7.31µM* | 6.51µM* | ? | 4.61µM* | ?
CCN(CC)S(=O)(=O)c1ccc(C(=O)Nc2nnc(-c3ccco3)o2)cc1 | 26.0 | ? | 1.2% | 2.6% | 23.1µM* | ?
O=C1c2ccccc2NC(c2cc(Br)c3c(c2)OCO3)N1Cc1ccco1 (configuration not stated) | . | ? | . | . | 17.8µM* | .
COc1ccc(OCCCCn2c(C3CC(=O)N(c4cccc(Cl)c4)C3)nc3ccccc32)cc1 (configuration not stated) | . | 8.2µM* | . | . | 5.8µM* | .
COC(=O)[C@@]1(Sc2ccccc2)CC(=O)N[C@@H]1c1ccccc1 | 76.7 | 7.6% | . | . | -22.0% | .
Cc1nc2c(C(=O)O)cnn2c(C)c1Cc1ccccc1F | 1.1 | -18.3% | 1.4% | -2.7% | -4.3% | -10.8%
CC(=O)Nc1cccc(NS(=O)(=O)c2ccc3c(c2)CCC(=O)N3)c1 | -5.3 | -13.9% | . | . | -2.1% | .
COC(=O)c1cc(S(=O)(=O)NCCc2ccc(Cl)cc2)c[nH]1 | -4.7 | 18.4µM* | 1.5% | -0.2% | 11.6µM* | -12.5%
COCC(C)n1c(C)cc(C(=O)CSc2nnc(N)s2)c1C (configuration not stated) | 12.5 | ? | 0.9% | ? | ? | 5.8%
